C diff growth = blocks growth of Clostridium difficile; Clostridium difficile clinical isolate growth, OD600, 24 h; stronger effect = lower value; growth activity, negative = inhibition, % at 16 µg/mL (by protocol); 0.25% of 86,000 active;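 active = mean growth activity at or below -80% and every replicate also at or below -80%; inconclusive = mean at or below -80% but some replicate above -80%; inactive = mean growth activity above -80%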
Pf Dd2 growth = blocks growth of Plasmodium falciparum Dd2 parasites; P. falciparum Dd2 growth, SYBR Green, 72 h; stronger effect = lower value; activity change, % at 10 µM; 2.3% of 94,000 active; AID 1159554; in the data active = activity change below about -80%; inconclusive = no clear call, values can overlap the other calls
T cruzi growth-1 = inhibitors of T. cruzi proliferation. T. cruzi beta-gal in NIH3T3, GalScreen luminescence, 90 h. inhibition, % at 8.34 µM. 5.9% of 77,000 active;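 active = mean inhibition above about 93%, with at least 55% of replicates each passing it, limit read from the data, passing the limit was not always enough; inconclusive = only one of those two conditions holds; inactive = neither condition holds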
T cruzi growth-2 = inhibitors of T. cruzi proliferation | shares compounds with T cruzi growth-1 | T. cruzi beta-gal in NIH3T3, GalScreen luminescence, 90 h | inhibition, % at 8.35 µM | 72% of 5,600 active | AID 651739;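 active = mean replicate inhibition above about 95% and at least 55% of replicates individually reaching it, limit read from the data; inconclusive = only one of the two criteria is met; inactive = neither criterion is met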
T cruzi growth-3 = blocks T. cruzi growth in NIH3T3 host cells. shares compounds with T cruzi growth-1. T. cruzi beta-gal in NIH3T3, GalScreen luminescence, 90 h. inhibition, % at 2.09 µM. 21% of 5,600 active. AID 651740;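 active = mean inhibition above about 95%, with at least 55% of replicates also reaching it, limit read from the data; inconclusive = meets just one of the two conditions; inactive = meets neither condition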
NIH3T3 tox = cytotoxicity in mouse NIH/3T3 fibroblasts; cytotoxicity (signal decrease), % at 8.35 µM; shares compounds with T cruzi growth-1; AID 651742; 14% of 5,600 active; NIH/3T3 viability, CellTiter-Glo ATP luminescence, 90 h;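 active = mean signal decrease across replicates above about 35% based on untreated-well scatter, with enough replicates individually passing, limit read from the data; inconclusive = no rule stated though some were filed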
NIH3T3 tox 2 = NIH/3T3 (mouse) viability loss; NIH/3T3 viability, CellTiter-Glo ATP luminescence, 90 h; AID 651744; 56% of 5,600 active; shares compounds with T cruzi growth-1; inhibition, % at 24.9 µM;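 active = mean loss of cell viability signal at or above a set limit, and enough replicates individually reaching it; inconclusive = meets only the mean limit or only the replicate share; inactive = meets neither condition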
A number is an active result; n = inactive; u = inconclusive; x = no result shown. Sampled rows, rich in hits. Any-hit rate of the full collection: about 6.8%.

SMILES	C diff growth	Pf Dd2 growth	T cruzi growth-1	T cruzi growth-2	T cruzi growth-3	NIH3T3 tox	NIH3T3 tox 2
N#C[C@H]1[C@H](c2ccc(C#CC3CC3)cc2)[C@@H](CO)N1C(=O)c1cccc(F)c1	n	n	u	97	101	n	n
CCC(=O)NC[C@H]1[C@H](c2ccc(C3=CCCC3)cc2)[C@H](CO)N1C(C)=O	n	n	n	x	x	x	x
O=C(Cc1ccccc1)N[C@H]1C=C[C@@H](CC(=O)N2CCCCC2)O[C@H]1CO	n	n	n	x	x	x	x
C[C@H](CO)N1C[C@H](C)[C@H](CN(C)Cc2ccccc2)Oc2c(NC(=O)c3ccc(-c4nccs4)cc3)cccc2C1=O	n	n	n	x	x	x	x
N#C[C@@H]1[C@@H](c2ccccc2-c2ccccc2)[C@@H](CO)N1C(=O)NC1CCCC1	n	n	x	x	x	x	x
CO[C@H]1CN(C)C(=O)c2ccc(NC(C)=O)cc2OC[C@@H](C)N(C(=O)Cc2cccnc2)C[C@H]1C	n	n	n	x	x	x	x
Cc1noc(C)c1NC(=O)N(C)C[C@@H]1Oc2ccc(NC(=O)Nc3ccc(F)cc3)cc2CC(=O)N([C@@H](C)CO)C[C@H]1C	n	n	n	x	x	x	x
C[C@@H]1CN([C@@H](C)CO)S(=O)(=O)c2ccc(C#Cc3cccc(F)c3)cc2O[C@@H]1CN(C)C	n	n	n	x	x	x	x
CN1CCCCN2[C@@H](CO)[C@@H](c3ccc(/C=C/c4ccccc4)cc3)[C@@H]2C1	n	n	n	x	x	x	x
C[C@@H]1CN([C@@H](C)CO)C(=O)c2cc(C#CCc3ccccc3)cnc2O[C@H]1CN(C)Cc1cccc(F)c1	x	n	96.6	110.6	n	n	104.5
C[C@@H]1CN([C@@H](C)CO)C(=O)c2cc(NC(=O)Nc3ccccc3)ccc2O[C@@H](C)CCCCO[C@@H]1CN(C)CC1CCCCC1	n	n	u	101	n	n	104
CCC(=O)N1[C@H](CO)[C@H](c2ccc(C3=CCCC3)cc2)[C@H]1CNC1CCCC1	n	n	x	x	x	x	x
COC(=O)C[C@H]1CC[C@@H]2[C@H](COc3ccc(NC(=O)c4ccccc4F)cc3C(=O)N2C)O1	n	x	n	x	x	x	x
Cc1ccc(S(=O)(=O)NCC[C@H]2CC[C@@H](NC(=O)c3cnccn3)[C@H](CO)O2)cc1	x	n	n	x	x	x	x
C[C@@H]1CCCCO[C@H](CN(C)C(=O)Nc2ccc3c(c2)OCO3)[C@H](C)CN([C@@H](C)CO)C(=O)c2cc(NC(=O)C3CCCCC3)ccc2O1	n	n	n	x	x	x	x
O=C(CN1CCOCC1)N1CCCCN2[C@H](C1)[C@@H](c1ccc(C#Cc3ccccc3)cc1)[C@@H]2CO	n	n	112	107	n	n	101
COCC#Cc1ccc([C@@H]2[C@@H](CO)N3CCCCN(Cc4ccncc4)C[C@H]23)cc1	n	n	n	x	x	x	x
C[C@H]1CCCCO[C@@H](CN(C)S(=O)(=O)c2ccccc2)[C@@H](C)CN([C@@H](C)CO)C(=O)c2cc(NC(=O)Nc3ccccc3)ccc2O1	x	n	n	x	x	x	x
CO[C@H]1CN(C)C(=O)c2cc(NC(=O)NC(C)C)ccc2OC[C@H](C)N(Cc2ccccn2)C[C@H]1C	x	n	106	n	n	n	n
CC(=O)N(C)C[C@H]1Oc2ncc(-c3ccc(C(=O)N(C)C)cc3)cc2C(=O)N([C@@H](C)CO)C[C@@H]1C	n	n	n	x	x	x	x
CCCC#Cc1ccc([C@H]2[C@@H](CO)N3CCCCN(Cc4ccncc4)C[C@H]23)cc1	n	n	n	x	x	x	x
C[C@@H]1CN([C@@H](C)CO)C(=O)CCCn2cc(nn2)CO[C@H]1CN(C)C(=O)c1ccc(N2CCN(C)CC2)cc1	n	n	u	n	n	n	n
CCC(=O)N[C@H]1CC[C@@H](CC(=O)NCc2ccc(OC)cc2)O[C@H]1CO	n	n	n	x	x	x	x
Cn1cnc(CCNC(=O)C[C@@H]2CC[C@H]3[C@@H](COC[C@H](O)CN3C(=O)Nc3ccc(C(F)(F)F)cc3)O2)c1	n	n	n	x	x	x	x
C[C@@H]1CCCCO[C@@H](CN(C)CC2CCCCC2)[C@H](C)CN([C@H](C)CO)C(=O)c2cc(NC(=O)c3ccccc3)ccc2O1	n	n	117	112	u	n	105
SMILES	C diff growth	Pf Dd2 growth	T cruzi growth-1	T cruzi growth-2	T cruzi growth-3	NIH3T3 tox	NIH3T3 tox 2
COc1cccc(S(=O)(=O)N2C[C@H](O)COC[C@H]3O[C@H](CC(=O)N4CCOCC4)CC[C@@H]32)c1	x	n	n	x	x	x	x
COc1ccc(S(=O)(=O)N2C[C@@H](O)COC[C@@H]3O[C@@H](CC(=O)NCc4ccc(Cl)c(Cl)c4)CC[C@H]32)cc1	n	n	168	n	n	n	42
N#Cc1ccc(-c2ccc([C@H]3[C@H]4CN(S(=O)(=O)c5ccccc5)CCCCN4[C@H]3CO)cc2)cc1	n	n	114	107	n	n	n
Cc1ccccc1-c1ccc([C@@H]2[C@@H](CO)N3CCCCN(C(=O)Nc4ccc(F)cc4)C[C@@H]23)cc1	n	n	n	x	x	x	x
CS(=O)(=O)N1[C@@H]2c3ccc(-c4ccc(F)cc4)c(=O)n3C[C@H]1[C@H](CO)[C@H]2C(=O)N1CCOCC1	n	x	n	x	x	x	x
CCCN1[C@@H]2c3ccc(-c4cccc(F)c4)c(=O)n3C[C@@H]2[C@@H](CO)[C@@H]1C(=O)N[C@@H](C)c1ccccc1	n	x	n	x	x	x	x
C[C@@H]1CCCCO[C@@H](CN(C)Cc2ccc3c(c2)OCO3)[C@H](C)CN([C@H](C)CO)C(=O)c2cc(NS(C)(=O)=O)ccc2O1	n	n	n	x	x	x	x
CCC(=O)N(CC)C[C@@H]1[C@@H](c2ccc(-c3ccccc3)cc2)[C@@H](CO)N1C(C)=O	n	n	x	x	x	x	x
COCC(=O)N1CCCCN2[C@H](CO)[C@H](c3ccc(C#Cc4ccccc4)cc3)[C@@H]2C1	n	n	u	99	n	44	69
CO[C@@H]1CN(C)C(=O)c2ccc(NC(=O)NC(C)C)cc2OC[C@H](C)N(Cc2ccccn2)C[C@@H]1C	x	n	n	x	x	x	x
COCC(=O)N1CCCCN2[C@@H](CO)[C@H](c3ccc(C#Cc4ccccc4)cc3)[C@@H]2C1	n	n	97	u	n	n	62
O=C([C@@H]1[C@@H](CO)[C@@H]2Cn3c(ccc(-c4ccccc4)c3=O)[C@H]1N2Cc1cccnc1)N1CCOCC1	n	x	97	n	n	n	n
CNC[C@H]1OCc2cn(nn2)CCCC(=O)N([C@H](C)CO)C[C@H]1C	n	n	u	n	n	n	n
C[C@H]1CCCCO[C@H](CN(C)S(=O)(=O)c2cccs2)[C@@H](C)CN([C@@H](C)CO)C(=O)c2cc(NS(=O)(=O)c3ccc(F)cc3)ccc2O1	n	x	n	x	x	x	x

Source: PubChem BioAssay
